Rows were chosen to be rich in hits. Some 0.5% of all compounds tested hit in one or more screens of this group.
TSHR antag – antagonists of human thyroid stimulating hormone receptor | P16473 | TSHR-expressing cells, TSH-stimulated cAMP HTRF, 2 h; active compounds read low | activity change, negative = inhibition, % at 11.5 µM | 330,000 tested, 0.2% active | AID 504810;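 active means activity change below a set negative limit, meaning inhibition stronger than a set level, cut at about -70% in these data; inconclusive means activity change between two set negative limits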
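Read-out is FRET at 665 nm (cryptate excitation 337 nm) from a cryptate-tagged anti-cAMP antibody, competed by cell cAMP against cAMP-d2. Compounds are tested on freshly harvested TSHR cells challenged with 4nM TSH (EC80) for 2 hours at 37 deg C.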
PTHR1 agonist – agonists of human PTHR1 parathyroid hormone receptor; Q03431; HEK293 GP2 PTHR1 cells, GloSensor cAMP luminescence, 1 h; Potency, µM (top dose mostly 115 µM), hits mostly activators; 410,000 tested, 0.075% active; AID 743266; further: nearly all actives have a fitted effect of over 55% in size
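HEK-293-derived GP2 cells expressing PTHR1 and a GloSensor cAMP reporter, 3,000/well, plated overnight, given luciferin plus IBMX (each 0.5 mM as added) for 1 h at 37 °C, then compound for 1 h at 37 °C. Luminescence was read after 15 min at room temperature.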
EPAC1 ag – EPAC1 (human) agonism | O95398 | EPAC1 agonist qHTS, biochemical assay; response scale: 100% = response to 6.5 mM cAMP | Potency, µM (top dose mostly 154 µM), usual class: activators | 360,000 tested, 0.073% active | AID 720707; further: nearly all actives have a fitted effect of over 60% in size
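EPAC1 100 nM, Rap1B–BODIPY-GDP 250 nM, unlabeled GDP 50 uM; compound titration; 5 min RT; kinetic read ex480/em540 at 5-min intervals ×30 min; data normalized to 6.5 mM cAMP agonist control.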
EPAC2 agonist – EPAC2 (human) agonism; Q8WZA2; EPAC2 activation, biochemical qHTS; response scale: 100% = 6.5 mM cAMP response; Potency, µM (highest dose often 154 µM), most hits filed as activators; 360,000 tested, 0.079% active; further: nearly all actives have a fitted effect of over 50% in size
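In this primary screen, activation is scored as increased exchange of BODIPY-GDP from Rap1B by 100 nM EPAC2, with 50 uM GDP as competitor. Signal is normalized to the 6.5 mM cAMP agonist control.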
EPAC1 antag – antagonists of human EPAC1. Potency, µM (top dose mostly 115 µM), usual class: inhibitors. 360,000 tested, 0.14% active. EPAC1 GEF assay, Rap1b-BODIPY-GDP exchange fluorescence. AID 720709; further: nearly all actives have a fitted effect of over 50% in size
EPAC2 antagonist – antagonists of human EPAC2 | Q8WZA2 | EPAC2 GEF exchange of Rap1B-BODIPY-GDP, fluorescence | Potency, µM (highest dose often 114 µM), actives largely listed as inhibitors | 360,000 tested, 0.18% active | AID 720708; further: nearly all actives have a fitted effect of over 45% in size
Each line names hits and unclear results; the compound was inactive in the other large screens. Unless noted, the call rests on the fitted dose curve; in most records, active means well fitted curve in the direction sought with a large enough effect; inconclusive means small, poorly fitted or top-dose-only effect, or another doubt; inactive means no such curve, though single readings can be large; an effect the other way counts as inactive or inconclusive.

COCCNC(=O)c1c(N)n(CCC(C)C)c2nc3ccccc3nc12	EPAC1 antag 45µM, EPAC2 antagonist 79µM
C/C(CC(c1ccccc1)c1c(O)c2ccccc2oc1=O)=N\Nc1ccc([N+](=O)[O-])cc1[N+](=O)[O-] (centres undefined)	EPAC1 antag inconclusive
CC(=O)N1CCc2cc(S(=O)(=O)N3CCN(c4ccc(C)cc4)C(C)C3)ccc21 (centres undefined)	none (no result: TSHR antag, EPAC1 ag, EPAC2 agonist, EPAC1 antag, EPAC2 antagonist)
Oc1c(Cl)cccc1Cc1cc(Cl)cc(Cl)c1O	EPAC1 antag 79µM, EPAC2 antagonist 22µM (no result: TSHR antag)
C=C1C(=O)O[C@@H]2C[C@@H](C)[C@@H]3C=CC(=O)[C@@]3(C)[C@@H](OC(=O)CC(=O)O[C@H]3[C@@H]4C(=C)C(=O)O[C@@H]4C[C@@H](C)[C@@H]4C=CC(=O)[C@]43C)[C@H]12	EPAC1 antag 40µM, EPAC2 antagonist inconclusive
CCOC(=O)c1c(-n2c(C)cc(/C=C3\C(=O)NC(=O)N(C)C3=O)c2C)sc2c1CCCC2	none
O=c1oc2ccccc2c(O)c1C(c1ccc([N+](=O)[O-])cc1)c1c(O)c2ccccc2oc1=O	EPAC1 antag 50µM, EPAC2 antagonist 50µM
CC(Nc1cc(C)cc(C)c1)=[N+](C)CCNS(=O)(=O)c1ccc(Cl)cc1	EPAC1 antag inconclusive
Cc1cc(/C=C2\C(=O)NC(=O)N(c3ccc(Cl)cc3)C2=O)c(C)n1-c1sc2c(c1C#N)CCCC2	EPAC1 antag 50µM
CC(C)c1ccc(C(c2c(O)c3ccccc3oc2=O)c2c(O)c3ccccc3oc2=O)cc1	EPAC1 antag inconclusive, EPAC2 antagonist 45µM (no result: TSHR antag)
CSc1ccc(CN2CCC2(C)C(=O)Nc2cccc(NS(C)(=O)=O)c2)cc1 (centres undefined)	none (no result: TSHR antag)
O=C1NC(=S)N(c2ccc(F)cc2)C(=O)/C1=C/c1ccco1	none (no result: PTHR1 agonist, EPAC1 ag, EPAC2 agonist, EPAC1 antag, EPAC2 antagonist)
CC1(C)C[C@H]2C=C(C=O)[C@]3(C=O)C[C@]3(C)[C@H]2C1	TSHR antag -87, EPAC2 antagonist inconclusive
CCOP(=O)(OCC)C(Cc1ccc(OC)c(OC)c1)N=C(c1ccccc1)c1ccccc1 (centres undefined)	EPAC2 antagonist inconclusive (no result: TSHR antag)
Oc1c(Cl)cc(Cl)cc1CN1CCN(Cc2ccccc2)CC1	none
CC12CCC3c4ccc(O)c([N+](=O)[O-])c4CCC3C1CCC2=O (centres undefined)	none (no result: TSHR antag)
COc1ccc(OC)c(N2C(=O)/C(=C/c3ccco3)C(=O)NC2=S)c1	EPAC1 antag 8.9µM, EPAC2 antagonist inconclusive
